Compound activity deposited in PubChem by several laboratories.
Efflux pump mplx: inhibitors of Candida antifungal efflux pumps expressed in yeast; inhibition, % at 10 µM; 0.44% of 330,000 active; S. cerevisiae Candida pump triplex, Nile Red efflux;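 active = plate passing quality check with inhibition over a set limit, or well fluorescence over plate mean plus 4 SD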;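 also: Nile Red retained in pooled yeast measured as flow cytometry median fluorescence; 0% = buffer negative control and 100% = Enniatin B positive control; higher means more Nile Red kept so more efflux inhibition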
SUMO Mot1 rescue: blocks SUMOylation pathway, rescuing yeast Mot1-301 growth | S. cerevisiae Mot1-301 growth rescue, ATP luminescence, 38.5C; percent above DMSO median, 100 means doubled | growth rescue, % at 18.8 µM | 1% of 320,000 active | AID 2716;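 active = every valid replicate shows activation above 250% relative to neutral control wells; inactive = the rest, any valid replicate at or below 250%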;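 also: OY570 slx delta 5 strain wells were the positive control but not used for scaling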
VLA-4 inh: inhibition in a human VLA-4 binding assay. P13612. VLA-4 expressing cells, ligand binding flow cytometry. inhibition, % (about 7 µM as worked out from the volumes in the protocol). 0.2% of 330,000 active. AID 2557; in the data active = inhibition above about 50%
Target sequence (P13612 whole entry, looked up): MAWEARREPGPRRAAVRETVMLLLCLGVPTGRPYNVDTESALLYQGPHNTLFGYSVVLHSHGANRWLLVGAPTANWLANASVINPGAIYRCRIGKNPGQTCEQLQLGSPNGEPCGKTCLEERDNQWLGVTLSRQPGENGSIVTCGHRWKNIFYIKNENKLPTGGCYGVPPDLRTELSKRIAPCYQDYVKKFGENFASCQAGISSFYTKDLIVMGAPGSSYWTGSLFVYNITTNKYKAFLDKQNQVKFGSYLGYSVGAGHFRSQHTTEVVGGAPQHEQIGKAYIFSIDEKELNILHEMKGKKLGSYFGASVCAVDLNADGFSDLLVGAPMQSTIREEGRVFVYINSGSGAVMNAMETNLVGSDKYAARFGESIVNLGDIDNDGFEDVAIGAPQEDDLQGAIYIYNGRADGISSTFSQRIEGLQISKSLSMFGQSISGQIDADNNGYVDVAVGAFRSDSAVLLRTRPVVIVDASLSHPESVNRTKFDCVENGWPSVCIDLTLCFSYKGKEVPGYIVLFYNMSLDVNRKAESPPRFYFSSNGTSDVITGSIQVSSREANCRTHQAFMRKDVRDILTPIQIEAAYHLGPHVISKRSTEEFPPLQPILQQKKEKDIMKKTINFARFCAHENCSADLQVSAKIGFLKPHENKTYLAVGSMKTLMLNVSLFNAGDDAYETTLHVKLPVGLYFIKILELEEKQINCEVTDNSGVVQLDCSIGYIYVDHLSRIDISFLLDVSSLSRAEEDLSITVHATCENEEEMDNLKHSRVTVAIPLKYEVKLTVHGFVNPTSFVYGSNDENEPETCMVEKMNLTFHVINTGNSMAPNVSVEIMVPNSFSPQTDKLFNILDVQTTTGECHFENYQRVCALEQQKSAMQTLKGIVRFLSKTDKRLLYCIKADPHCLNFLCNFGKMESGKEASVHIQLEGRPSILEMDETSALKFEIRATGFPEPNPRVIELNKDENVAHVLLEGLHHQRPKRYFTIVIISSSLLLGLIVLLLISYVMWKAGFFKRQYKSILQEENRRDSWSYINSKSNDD
ALR H2O2 inh: human ALR oxidase inhibition via reduced H2O2 | 3.8% of 290,000 active | inhibition, % (concentration not given with the values) | purified ALR, DTT oxidation, H2O2 HRP-luminol luminescence | AID 485317;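 active = mean replicate inhibition above about 79%, with every replicate also reaching it, limit read from the data; inconclusive = only one of the two criteria met; inactive = mean below limit and not every replicate reaching it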
A1 inh: inhibitors of the anti-apoptotic protein A1, read as caspase activation; MEF A1-2A-BIM cells, Caspase-Glo 3/7 luminescence, 3 h; percent of clofoctol response, vehicle zero; caspase activation, % (concentration not given with the values); 0.066% of 330,000 active;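 active = over half of replicate activation scores above 10%, or exactly half above 10 with the replicate mean above 10; inconclusive = replicate mean below 10 yet half the replicates above 10; inactive = over half of replicates below 10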
AHR activator: activators of human aryl hydrocarbon receptor. P35869. activation, % at 5 µM. AHR-responsive luciferase reporter cells, luminescence. 2.5% of 320,000 active; in the data active = activation above about 47%;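 also: 0% = vehicle wells and 100% = reference agonist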
* marks the source's active call; other numbers are inactive results; ? = inconclusive; · = no result shown. Shown are actives, neighbours in structure and some others; about 7.2% of the full set was active somewhere.

SMILES	Efflux pump mplx	SUMO Mot1 rescue	VLA-4 inh	ALR H2O2 inh	A1 inh	AHR activator
O=C(NC1CCCC1)c1ccc(CS(=O)(=O)Cc2ccccc2Cl)o1	0	-1	1	4	0	0
Cc1cccc(/C=N/Nc2nncc3ccccc23)c1	0	8	-8	97*	-10	11
N#Cc1cnn2c(C(F)(F)F)cc(-c3ccccc3)nc12	0	15	-17	-4	-1	60*
CCOc1ccccc1NC(=O)c1cccc2c1C(=O)N(CCOC)C2	0	2	8	-4	0	69*
Cc1ccc(NNC(=O)c2ccno2)cc1C	0	100	3	98*	-1	9
Cn1c(CNc2ccccc2O)nc2ccccc21	0	25	4	33	-2	76*
O=C(CN1CCCc2ccccc21)NCCc1ccc(F)cc1	0	127	1	108*	1	1
Cc1cccc(NC(=O)c2ccc(COc3cccc4ccccc34)o2)n1	0	14	-1	-44	0	71*
CCn1c(SCC(=O)Nc2ccc(C(C)=O)cc2)nc2c([nH]c3ccccc32)c1=O	0	17	5	-1	?	31
COc1ccc(C2=CSC3=NCCN23)cc1F	0	-7	1	85*	0	1
Cc1c(NC(=O)c2ccc([N+](=O)[O-])o2)cccc1-c1nc2ncccc2o1	0	85	5	-22	0	-2
COc1cccc(NC(=O)C2CC(=O)N/C(=N/NC(=O)c3ccc(C)cc3)S2)c1 (centres undefined)	0	3	1	9	0	-3
COc1ccc(C(=O)/C=C2\NCC3c4ccccc4CCN3C2=O)cc1 (centres undefined)	0	0	-10	2	0	89*
NS(=O)(=O)c1ccc(CCNC(=O)/C=C/c2ccccc2[N+](=O)[O-])cc1	0	-3	-10	-15	0	4
Cc1ccc(CNC(=O)CCS(=O)(=O)c2ccc(Br)s2)o1	0	11	8	13	0	1
Cc1cccc(Nc2nc(N)nc(CN3CCN(c4ccccc4)CC3)n2)c1	0	15	27	80*	1	2
CCCCc1c(O)nc(SCC(=O)N2CCOCC2)n(-c2ccccc2OC)c1=O	0	-7	-2	2	0	4
S=c1[nH]nc(CNc2ccc(Cl)cc2)n1Cc1ccccc1	0	16	9	99*	1	-1
Cc1ccc(NC(=O)c2ccco2)c(NC(=O)c2ccccc2)c1	0	161	3	2	2	28
C=CC[n+]1c(-c2ccc(C)cc2)csc1Nc1c(C)n(C)n(-c2ccccc2)c1=O	0	-2	13	99*	0	0
CN1C(=O)c2ccc(C(=O)Nc3nccs3)cc2C1=O	0	7	29	7	-1	7
COCCCn1c(-c2ccc(Cl)cc2)n[nH]c1=S	0	-6	7	95*	0	0
Nc1cccc(CCc2nc3cc4ccccc4cc3[nH]2)c1	0	-1	16	2	0	62*
COc1ccc(C)cc1NCc1ccc([N+](=O)[O-])cc1	0	-23	-7	99*	0	8
NC(=O)c1ccsc1NC(=O)CS(=O)(=O)c1ccc(Cl)cc1	0	42	7	18	2	2
SMILES	Efflux pump mplx	SUMO Mot1 rescue	VLA-4 inh	ALR H2O2 inh	A1 inh	AHR activator
CCOC(=O)C1=C(C)N=C2c3ccccc3C(=O)C2C1c1ccc(Cl)cc1 (centres undefined)	0	-19	-7	-1	0	0
COc1ccc(C(=O)CC(=O)C(=O)Nc2cc(Cl)c(OC)cc2OC)cc1	0	-7	5	·	1	77*
CCc1ccc(-c2nc(CS(=O)CC(=O)NCc3ccccc3)c(C)o2)cc1 (centres undefined)	0	-11	0	99*	1	5
Cc1ccnc(NS(=O)(=O)c2ccc(NC(=O)c3ccc(C)o3)cc2)n1	0	-7	10	-6	1	2
Nc1c(Cl)ncnc1N/N=C/c1ccccn1	0	11	-12	50	-3	10
CCOC(=O)C(=O)NNc1ccccc1C	0	3	21	98*	0	2
COc1cc(/C=N/NC(=O)COc2ccc(-n3cnnn3)cc2)ccc1OCC(N)=O	0	-10	7	-2	1	1
COc1ccc(C(=O)/C=C/c2ccccc2)c(O)c1	0	-11	-29	53	-2	9
COC(=O)c1c(C)c(OC(=O)c2c(C)cc(O)c(C=O)c2O)cc(C)c1O	0	-21	-4	-5	0	4
COc1cc(OC)c2c(=O)cc(-c3cccnc3)oc2c1	0	98	2	-19	0	62*
CCOc1cc(/C=C2\SC(=O)N=C2N)ccc1O	0	-24	0	·	1	48*
CC(=O)Nc1cccc(Nc2nc(-c3ccccc3F)nc3ccccc23)c1	0	2	10	98*	1	43
CCOc1ccc2nc(NC(=O)CSC3=NCCS3)sc2c1	0	·	8	99*	1	10
Cc1cc(C)c2oc(=O)cc(CN3CCOCC3)c2c1	0	·	-9	1	0	0
COc1ccc(NC(=S)N2CCN(C)CC2)cc1	0	-18	3	-8	0	-2
COc1ccc(Nc2cccc(Cl)c2)c(C(=O)O)c1	0	-2	0	98*	0	0
Cc1ccc(N(CC(=O)N2CCN(c3ccccc3F)CC2)S(=O)(=O)c2c(C)noc2C)cc1	0	1	8	-3	1	4
Cc1c(NN=C(C#N)C#N)c(=O)n(-c2ccccc2)n1C	0	183	-1	19	1	1
CCN(CC)Cc1cc(C(C)=O)ccc1OCC(C)C	0	0	-4	-8	0	2
NNC(=O)c1cccc(COc2ccc(Br)cc2)c1	0	-13	14	97*	-1	2
O=C(CCC1CCCCC1)NCCN1C2=NC[C@@H](Cc3ccccc3)N2C[C@H]1Cc1ccc(O)cc1	·	-10	·	-10	0	2
CN(CC(=O)O/N=C(\N)c1ccccn1)S(=O)(=O)c1ccc(Br)cc1	0	164	-11	-6	0	0
